# Values without a mark were called inactive. The source made the active and inactive calls.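 How the source made its calls, unless noted: active means mean inhibition above 46.5%, the solvent-only control mean plus 3 SD; inactive means the rest.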
# What was measured:
# [1] = test system: transactivating tegument protein VP16 (Human herpesvirus 1); assay: VP16 transactivation reporter inhibitors, counter-screen for SRC2 inhibitor project, cell-based, luminescence, single concentration (AID 652007; in the data active means inhibition above about 36%); conditions: cell-based VP16 transactivation luciferase reporter, at 8.9 µM, active compounds read high
# [2] = target: Nuclear receptor coactivator 2 (Homo sapiens) (UniProt Q15596); assay: SRC2 coactivator transcriptional activity inhibitors, confirmation, cell-based, luminescence, HEK293, triplicate (AID 652008); conditions: HEK293 GAL4-SRC2 luciferase reporter, at 8.9 µM, active compounds read high;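 further: 0% = DMSO-treated cells and 100% = Gossypol at 36 µM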
# Sequence of Nuclear receptor coactivator 2 (Homo sapiens) (Q15596 whole entry, looked up, the tested form may be a part): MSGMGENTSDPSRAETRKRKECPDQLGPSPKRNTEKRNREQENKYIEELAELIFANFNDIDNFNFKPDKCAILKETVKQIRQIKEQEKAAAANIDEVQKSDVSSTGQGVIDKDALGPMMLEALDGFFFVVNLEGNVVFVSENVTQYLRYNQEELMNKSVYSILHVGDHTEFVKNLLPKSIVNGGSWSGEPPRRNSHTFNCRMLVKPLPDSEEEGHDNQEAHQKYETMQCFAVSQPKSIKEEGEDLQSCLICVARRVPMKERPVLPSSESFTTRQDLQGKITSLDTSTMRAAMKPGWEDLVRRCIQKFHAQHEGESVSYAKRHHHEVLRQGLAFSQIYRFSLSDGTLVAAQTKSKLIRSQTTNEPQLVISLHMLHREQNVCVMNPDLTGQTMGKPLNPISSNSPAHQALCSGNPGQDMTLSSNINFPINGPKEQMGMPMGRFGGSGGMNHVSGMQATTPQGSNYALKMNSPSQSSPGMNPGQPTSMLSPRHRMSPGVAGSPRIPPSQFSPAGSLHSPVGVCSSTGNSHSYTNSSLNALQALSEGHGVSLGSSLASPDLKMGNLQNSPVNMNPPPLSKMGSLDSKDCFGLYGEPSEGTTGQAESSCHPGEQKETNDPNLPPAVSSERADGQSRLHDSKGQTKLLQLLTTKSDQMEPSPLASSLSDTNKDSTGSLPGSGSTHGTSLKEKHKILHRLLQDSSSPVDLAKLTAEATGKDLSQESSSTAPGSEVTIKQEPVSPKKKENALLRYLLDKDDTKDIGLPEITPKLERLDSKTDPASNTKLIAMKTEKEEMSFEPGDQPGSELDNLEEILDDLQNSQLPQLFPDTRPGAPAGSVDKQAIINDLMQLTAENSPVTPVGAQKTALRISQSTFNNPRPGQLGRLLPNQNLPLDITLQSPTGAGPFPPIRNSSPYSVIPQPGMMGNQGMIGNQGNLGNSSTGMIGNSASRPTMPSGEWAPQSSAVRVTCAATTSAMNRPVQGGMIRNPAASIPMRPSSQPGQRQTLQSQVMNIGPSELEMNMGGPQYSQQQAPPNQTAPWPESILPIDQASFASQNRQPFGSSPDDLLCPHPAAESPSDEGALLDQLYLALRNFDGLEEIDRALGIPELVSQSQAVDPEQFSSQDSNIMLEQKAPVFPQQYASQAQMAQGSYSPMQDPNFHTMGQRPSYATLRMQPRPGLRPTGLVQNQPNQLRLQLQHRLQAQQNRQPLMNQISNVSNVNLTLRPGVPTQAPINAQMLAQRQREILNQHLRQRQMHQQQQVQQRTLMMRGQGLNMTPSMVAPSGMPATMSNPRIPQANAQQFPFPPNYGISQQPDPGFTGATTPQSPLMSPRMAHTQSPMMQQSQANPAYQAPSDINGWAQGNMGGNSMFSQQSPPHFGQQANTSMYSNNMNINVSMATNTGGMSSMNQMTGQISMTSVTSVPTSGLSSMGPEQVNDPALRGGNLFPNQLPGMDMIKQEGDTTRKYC
SMILES,inhibition [1] [%],inhibition [2]
Cn1cc(CN2CCN(CCO)CC2)c(-c2ccc(Oc3ccccc3)cc2)n1,-9.32,7.36%
CC(=O)N1CCCc2cc(S(=O)(=O)N3CCCC(C(=O)NCc4ccccc4Cl)C3)ccc21 (configuration not stated),24.9,21.1%
CCOC(=O)N1C(=O)[C@@](c2ccc(Cl)cc2)(C(C)C)N1C(=O)OCC,-14,16.6%
CN1/C(=C/C=C/c2n(C)c3cc([N+](=O)[O-])c([N+](=O)[O-])cc3[n+]2C)C(C)(C)c2ccccc21,3.99,-3.59%
Cc1ccc(-c2nnc(SCCC(=O)N3CCOCC3)o2)cc1,-40.9,-16.8%
Cn1nc(C(C)(C)C)cc1C(=O)N1CCCCC1c1cc(C(=O)Nc2ccccc2Cl)no1 (configuration not stated),7.65,13.2%
CCCN1C2CCCC1CC(NC(=O)c1cccc(Cl)c1)C2 (configuration not stated),4.37,40.8%
CC(C)(C)c1ccccc1NC(=O)CN1C(=O)NC2(CCCC2)C1=O,-13.7,-9.65%
COc1cc(/C=N/NC(=O)c2ccc(COc3cc(C)ccc3C(C)C)cc2)cc(OC)c1O,-2.59,62.9% (active)
Cc1ccc(C(=O)OCC(=O)NC2CCCC(C)C2C)cc1S(=O)(=O)N1CCCCC1 (configuration not stated),-10.8,9.97%
Cc1ccc(C)c(N2CCN(C(=O)c3ccc4c(c3)c(C)c(C)n4C)CC2)c1,-28.6,3.19%
